Results with a measured potency or affinity are listed apart. Records with an inconclusive call do not appear. Unmarked numbers belong to inactive results. Activity calls are given as the source filed them. Unless noted, no rule for the calls is given here.

The text below walks through data of PubChem BioAssay.

Test [1] can be described thus: RMG-1 ovarian cancer cell viability loss – cherry-pick, dose response (AID 687029;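 active = signal drop whose fitted half-maximal concentration is at most twice the top valid dose, in every test run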;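 also: cells exposed to compound for 96 hours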).
Test [2] in a line: general cell-killing toxicity readout – plate reader, dry powder samples, cytotoxicity control for PAX8 inhibitor project, dose response (AID 743021).

`CCCCC(=O)NC(c1ccccc1)c1ccc2cccnc2c1O` (stereo unspecified): the molecule was called inactive in test [1] and in test [2].
Regarding `O=C(CCCN1C(=O)/C(=C/c2cccc(Br)c2)SC1=S)Nc1ccccn1`, the call in test [1] and in test [2] was inactive.
With `O=C(CCl)Nc1cc2[nH]c(=O)[nH]c2cc1Br`, the call in test [1] and in test [2] was inactive.
On to `CCCCC(=O)NC(c1ccccc1OC)c1ccc2cccnc2c1O` (stereo unspecified), for which the call in test [1] and in test [2] was inactive.
As to `O=C(Nc1cccc(C(F)(F)F)c1)Nc1ccc(N2CCCC2)c(S(=O)(=O)Nc2ccccc2Cl)c1`, the result in test [1] and in test [2] was inactive.
For `O=C(NC(Nc1nc2ccc([N+](=O)[O-])cc2s1)(C(F)(F)F)C(F)(F)F)c1ccccc1Cl`, the call in test [1] and in test [2] was inactive.
Regarding `O=C(Nc1ccc(N2CCN(C(=O)c3cccs3)CC2)cc1)c1ccc([N+](=O)[O-])o1`, the call in test [1] and in test [2] was inactive.
Consider `O=c1[nH]nnc2c1ncn2C1OC(CO)C(O)C1O` (stereo unspecified), for which the molecule was classed as inactive in test [1] and in test [2].
On to `O=C(/C=C/c1cccs1)NC(=S)NNC(=O)c1ccccc1O`, for which the outcome in test [1] and in test [2] was inactive.
In the case of `COc1cc(CNc2ncnc3c2ncn3[C@H]2CN(Cc3ccc(-c4ccccc4)cc3)C[C@@H](CO)O2)cc(OC)c1OC`, the outcome in test [1] and in test [2] was inactive.
As to `CCOC(=O)N1CCC(NC(=O)c2ccc3c(c2)N=C(C)c2c(C)ccc(C)c2S3)CC1`, the call in test [1] and in test [2] was inactive.
As for `COc1cc(C2C(C#N)=C(N)Oc3cc4c(cc32)OCO4)cc(OC)c1OC` (stereo unspecified), the molecule was called inactive in test [1] and in test [2].
As to `CCOCC(=O)NC1CCc2cc(OC(=O)COCC)c(OC)c(OC)c2-c2ccc(SC)c(=O)cc21` (stereo unspecified), the outcome in test [1] and in test [2] was inactive.
On to `COc1ccc(/C=C/C(=O)c2cc(F)ccc2OC(=O)c2ccccc2C)cc1OC`, for which the result in test [1] and in test [2] was inactive.
As to `Cn1nnnc1Sc1ncnc2scc(-c3ccsc3)c12`, the call in test [1] and in test [2] was inactive.
Take `CCC(=O)N1CCN(c2ccc(NC(=O)c3ccc([N+](=O)[O-])o3)cc2Cl)CC1`: the result in test [1] and in test [2] was inactive.
Regarding `COc1ccc2c(C)nc(Nc3nc(-c4ccccc4)cc(=O)[nH]3)nc2c1`, the result in test [1] and in test [2] was inactive.
With `N#C[C@@H]1[C@H](c2ccc(C#Cc3ccc(F)cc3)cc2)[C@@H](CO)N1C(=O)Nc1ccc(F)cc1`, the molecule was called inactive in test [1] and in test [2].
Consider `COc1ccc(-c2cnc3c(NC=O)cc(-c4cccc(NS(C)(=O)=O)c4)cn23)cc1OC`, for which the result in test [1] and in test [2] was inactive.
As for `CCOc1ccc(C(=O)c2cc([N+](=O)[O-])ccc2N2CCOCC2)cc1`, the outcome in test [1] and in test [2] was inactive.
Take `O=C(C[C@@H]1C[C@H]2c3cc(NS(=O)(=O)c4ccc(F)cc4)ccc3O[C@H]2[C@H](CO)O1)NCc1ccc(-c2ccccc2)cc1`: the molecule was classed as inactive in test [1] and in test [2].
With `Cc1cc(C)c2nc(SCC(=O)N3CC(=O)Nc4ccccc43)c(C#N)cc2c1`, the result in test [1] and in test [2] was inactive.
On to `COc1cc2c(c(OC)c1OC)-c1ccc(SC)c(=O)cc1C(NC(=O)C(F)(F)F)CC2` (stereo unspecified), for which the call in test [1] and in test [2] was inactive.
Turning to `CN1CCc2c(sc(NC(=O)c3ccc([N+](=O)[O-])o3)c2C(N)=O)C1`, the result in test [1] and in test [2] was inactive.
Regarding `CCN(CC)S(=O)(=O)c1cccc(NC(=O)Nc2cccc(C(F)(F)F)c2)c1`, the molecule was classed as inactive in test [1] and in test [2].
`Cn1c(=O)[nH]c(=O)c2c1nc([N+](=O)[O-])n2Cc1ccccc1`: the call in test [1] and in test [2] was inactive.
`COc1ccc(-c2csc(NC(=O)c3ccccc3NS(=O)(=O)c3ccc(F)c(F)c3)n2)cc1`: the result in test [1] and in test [2] was inactive.
`C=CC(=O)N1C/C(=C/c2ccc(F)cc2)C(=O)/C(=C\c2ccc(F)cc2)C1`: the molecule was called inactive in test [1] and in test [2].
Consider `CC(=O)c1cc(NC(=O)c2cccc(C(F)(F)F)c2)c(=O)oc1C`, for which the result in test [1] and in test [2] was inactive.
On to `O=C(NN=Cc1c(O)ccc2ccccc12)c1ccncc1`, for which the molecule was classed as inactive in test [1] and in test [2].
Take `CC(=O)Nc1ccc(-c2ccnc3c2CC(C(=O)NCc2ccccc2)O3)cc1` (stereo unspecified): the molecule was called inactive in test [1] and in test [2].
On to `COc1cccc2c1C(=O)c1c(O)c3c(c(O)c1C2=O)C[C@@](O)(C(C)=O)C[C@@H]3O[C@H]1C[C@H](N)[C@H](O)[C@H](C)O1`, for which the result in test [1] and in test [2] was inactive.
Consider `COc1cc2c(c(OC)c1OC)-c1ccc(SC)c(=O)cc1C(NC=O)CC2` (stereo unspecified), for which the outcome in test [1] and in test [2] was inactive.
For the molecule `CC[C@@H]1CCC[C@@H](O)[C@@H](C)C(=O)O[C@H](C)[C@@H](C)C/C=C(C)/C(OC)=C\C(=O)N(C)C([C@@H](C)CC)C(=O)N(C)[C@@H](C(C)C)C(=O)N(C)[C@@H](COC)C(=O)N2CCC[C@H]2C(=O)N(C)[C@@H](C(C)C)C(=O)N2CCC[C@H]2C(=O)O1` (stereo partly specified), the call in test [1] and in test [2] was inactive.
Turning to `COc1cccc(/C=N/Nc2ccc([N+](=O)[O-])cn2)c1O`, the call in test [1] and in test [2] was inactive.
As to `Oc1ccc(Cc2ccccc2)c2cccnc12`, the result in test [1] and in test [2] was inactive.
As for `COc1ccc(C[C@H](N)C(=O)N[C@H]2[C@@H](O)[C@H](n3cnc4c(N(C)C)ncnc43)O[C@@H]2CO)cc1`, the call in test [1] and in test [2] was inactive.
In the case of `COc1ccc(-n2ncc(Cl)c(Cl)c2=O)cc1`, the outcome in test [1] and in test [2] was inactive.
Regarding `Cc1ccc(S(=O)(=O)N2CCCCC2)cc1NC(=O)Cn1ncc(Cl)c(Cl)c1=O`, the molecule was called inactive in test [1] and in test [2].
As for `CC(=NNc1cc(C)c2ccccc2n1)c1ccccn1`, the outcome in test [1] and in test [2] was inactive.
In the case of `O=C(NCCc1ccccc1F)c1ccc2c(c1)OCCO2`, the result in test [1] and in test [2] was inactive.
Turning to `O=C(COc1ccccc1-c1ccccc1)N/N=C/c1ccc2ccccc2c1`, the outcome in test [1] and in test [2] was inactive.
With `C[C@H]1O[C@@H](O[C@H]2[C@@H](O)C[C@H](O[C@H]3[C@@H](O)C[C@H](O[C@H]4CC[C@@]5(C)[C@H](CC[C@@H]6[C@@H]5C[C@@H](O)[C@]5(C)[C@@H](C7=CC(=O)OC7)CC[C@]65O)C4)O[C@@H]3C)O[C@@H]2C)C[C@H](O)[C@@H]1O`, the call in test [1] and in test [2] was inactive.
Turning to `CC1=CC(C)(C)N2C(=O)C3(NCCc4c3[nH]c3ccccc43)c3cc(C)cc1c32` (stereo unspecified), the molecule was classed as inactive in test [1] and in test [2].
Consider `CCOC(=O)c1ccc(NC(=O)Cn2ncc(Cl)c(Cl)c2=O)cc1`, for which the result in test [1] and in test [2] was inactive.
As to `CCCC(=O)N1CCN(c2ccc(NC(=O)c3ccc([N+](=O)[O-])o3)cc2)CC1`, the outcome in test [1] and in test [2] was inactive.
With `O=S(=O)(NC1CCCCC1N1CCN(c2ccccc2F)CC1)c1ccccc1` (stereo unspecified), the molecule was called inactive in test [1] and in test [2].
As for `Cc1cc(O)c(C(C)C)cc1C1(c2cc(C(C)C)c(O)cc2C)OC(=O)c2ccccc21`, the outcome in test [1] and in test [2] was inactive.
